# Measured values from PubChem BioAssay AID770 (SRMLSC, 2007).
# In all, about 3,300 compounds went through this assay and fewer than 10 were called active.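 Rule for the calls: active = growth inhibition above 90% in viable cell count at a single dose; inactive = growth inhibition below 90%.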 Only a sample is shown.
# Experiment: HT29 colon tumor cell growth inhibition, primary screen, imaging, high content imaging, 24 h, CellTiter-Glo (AID 770);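 for condensed nuclei: share of cells whose nuclear area falls below control median minus 1.5 SD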
# Details: HT29 cell number by imaging, at 10 µM, stronger effect = higher value; for condensed nuclei: measured here: percent cells with condensed nuclei
# [1] = measured here: ATP CellTiter-Glo viability
SMILES,growth inhibition,growth inhibition [1],condensed nuclei
Cc1cccc(C)c1OCC(O)CNS(=O)(=O)c1ccccc1C(=O)N1CCOCC1 (stereo not drawn),-11.9% (inactive),-0.31%,3.46%
CCN(CC)CCNc1nc(-c2ccco2)c2c(c1C#N)CC(C)(C)OC2,0.38% (inactive),-1.61%,4.74%
CCOC(=O)NC(O)C(=O)c1cccs1 (stereo not drawn),-55.2% (inactive),-7.3%,1.51%
COC(=O)COn1c(SCC(=O)OC)nc2ccccc2c1=O,39.9% (inactive),-6.12%,2.06%
CC(C)Sc1nc(N2CCCC2)c2c(c1C#N)CC(C)(C)OC2,-32.3% (inactive),-22.9%,2.77%
OCCN1CCN(CCCN2c3ccccc3Sc3ccc(C(F)(F)F)cc32)CC1,89% (inactive),59.7%,12.9%
O=C(O)CCc1cc(I)c(Oc2ccc(O)c(I)c2)c(I)c1,4.78% (inactive),3.12%,4.44%
Cc1ccc(N(CN2C(=O)NC(C)(C)C2=O)CN2C(=O)NC(C)(C)C2=O)cc1,24.1% (inactive),-7.36%,3.39%
O=C(NCc1ccccc1)c1ccc(=O)[nH]n1,-5.75% (inactive),-8.23%,3.79%
COc1cc(C2C(C(=O)c3ccc(C)o3)=C(O)C(=O)N2c2cc(C)on2)cc(OC)c1OC (stereo not drawn),-22% (inactive),-13.1%,3.21%
CCC(NC(=O)Nn1cnnc1)(C(F)(F)F)C(F)(F)F,3.51% (inactive),-0.07%,2.8%
CCOc1nc(SCCOc2ccc(C)cc2)nc(N(C)C)n1,-2.97% (inactive),-13.9%,2.83%
Cc1ccc(Oc2nc3c(c(=O)n(Cc4ccccc4F)c(=O)n3C)n2C)cc1,1.1% (inactive),5.27%,1.09%
C/C(=N\O)C(=O)NCCCNCCCN(C)C,28.6% (inactive),10.3%,4.53%
COc1cc(-c2cc(C(F)(F)F)n3ncc(C(=O)O)c3n2)cc(OC)c1OC,-25.6% (inactive),-14.3%,2.49%
C1CCC(C(CC2CCCCN2)C2CCCCC2)CC1 (stereo not drawn),99.3% (active),97.5%,30.1%
COc1cc(-c2nn3c(COc4ccccc4)nnc3s2)cc(OC)c1OC,56.5% (inactive),9.54%,5.76%
Nc1c2c(nc3ccccc13)N(c1ccccc1)CC2,-26.1% (inactive),-9.66%,3.19%
CC1(C)CC(N(Cc2ccco2)C(=O)Cc2ccccc2)CCO1 (stereo not drawn),12.6% (inactive),0.11%,2.03%
N#CC1=C(SCC(=O)c2ccc(Cl)cc2)NC2=C(C(=O)CCC2)C1c1ccco1 (stereo not drawn),64.2% (inactive),40%,20.2%
COc1cccc(C2/C(=C(\O)c3ccc4c(c3)OCCO4)C(=O)C(=O)N2CCN(C)C)c1 (stereo not drawn),2.52% (inactive),-0.26%,1.83%
COc1ccc(C(=O)OC(C)CN2CCN(C)CC2)cc1OC (stereo not drawn),28.2% (inactive),1.58%,5.84%
CN(C)CCCN1c2ccccc2Sc2ccc(C(F)(F)F)cc21,62.5% (inactive),40.5%,4.92%
CCCOc1ccc(C2NC(=O)NC2=O)cc1 (stereo not drawn),10.6% (inactive),-11.9%,16%
CCOC(=O)C1CCCN(c2nc3ccccc3nc2C(C#N)C(=O)OCCOC)C1 (stereo not drawn),49.2% (inactive),70%,9.83%
c1ccc2c(c1)NC(c1ccncc1)n1c-2nc2ccccc21 (stereo not drawn),16.4% (inactive),-9.59%,3.13%

SMILES,growth inhibition,growth inhibition [1],condensed nuclei
Nc1ccc2oc(-c3ccccc3Cl)nc2c1,26.7% (inactive),5.57%,11.4%
Nc1nonc1-c1noc(N2CCOCC2)n1,-12.5% (inactive),-12.3%,1.72%
CCOC(=O)c1[nH]c2cc3c(cc2c1NC(=O)CN1CCC(C)CC1)OCO3,37.9% (inactive),20%,3.55%
O=C(C/C(=N/O)c1ccccc1O)C(F)F,-0.96% (inactive),-14.3%,1.25%
COc1ccc(OC)c(C2/C(=C(\O)c3ccc(OC)c(Cl)c3)C(=O)C(=O)N2CCN(C)C)c1 (stereo not drawn),-11.2% (inactive),-7.25%,3.18%
CCc1cc(=O)oc2cc(C)c(CN3CCCC3)c(O)c12,22.4% (inactive),0.04%,4.19%
N#CCSc1nc2c(cc1C#N)CCCCCC2,27.6% (inactive),16.5%,3.85%
O=C(NCCOCCOCCNC(=O)c1cccnc1)c1cccnc1,-50.5% (inactive),-16.6%,2.66%
Cc1cccc(C)c1NC(=O)CSCC(=O)c1ccc(O)c(O)c1,24.8% (inactive),-2.15%,7.02%
O=C1OC(Nc2ccc(Br)cn2)c2ccccc21 (stereo not drawn),-21.1% (inactive),2.61%,3.37%
CCOC(=O)CC1=NC(=O)CS1,7.12% (inactive),1.44%,1.37%
COc1cccc2c1C(=O)c1c(O)c3c(c(O)c1C2=O)C[C@@](O)(C(C)=O)C[C@@H]3O[C@H]1C[C@H](N)[C@H](O)[C@H](C)O1,96.9% (active),33.6%,8.82%
Cc1cccn2c(=O)c3cc(C(N)=S)c(=N)n(CCCOC(C)C)c3nc12,-47.5% (inactive),-18.1%,3.48%
Cc1nc(Nc2ncc3c(n2)CCCC3=O)nc2ccccc12,-21.1% (inactive),-26.2%,3.04%
CCOP(=O)(c1ccccc1)C1(C#N)CCCC1 (stereo not drawn),-30.7% (inactive),-12.2%,4.43%
CCOc1ccc(-n2c(SCc3ccc(C#N)cc3)nnc2-c2cccnc2)cc1,17.1% (inactive),-9.28%,4.78%
COc1ccc(OC)c(C2/C(=C(/O)c3ccccc3)C(=O)C(=O)N2Cc2ccco2)c1 (stereo not drawn),11.9% (inactive),-6.75%,4.83%
CCCC(=O)N(Cc1cc2ccccc2[nH]c1=O)c1ccccc1OC,0.99% (inactive),5.4%,3.75%
FC(F)(F)c1cccc(N2CCc3cn[nH]c32)c1,21.1% (inactive),-4.43%,4.2%
CN(CCOC(=O)c1cccc(Br)c1)C(C)(C)C,6.82% (inactive),3.02%,2.48%
COC(=O)c1ccc(C2/C(=C(/O)c3ccc(OC)cc3)C(=O)C(=O)N2c2cc(C)on2)cc1 (stereo not drawn),8.36% (inactive),6.44%,3.44%
CC12CN3CC(C)(CN(C1)C3c1ccc(Cl)cc1Cl)C2O (stereo not drawn),15% (inactive),0.64%,2.07%
CSc1nncc(=O)[nH]1,-17.8% (inactive),10.8%,1.83%
Cn1ncc2nc[nH]c(=O)c21,27.4% (inactive),0.04%,2.08%
CCCOc1ccc(/C(O)=C2/C(=O)C(=O)N(CCN(C)C)C2c2ccncc2)cc1 (stereo not drawn),-14% (inactive),-1.78%,5.23%
COc1ccc(OC)c(N=C(C)C2=C(O)COC2=O)c1,23.1% (inactive),7.81%,1.86%

SMILES,growth inhibition,growth inhibition [1],condensed nuclei
Cc1nc2sc(C#N)c(N)c2c2c1CCCC2,-26.7% (inactive),-6.54%,1.98%
CCOC(=O)/C=c1\s/c(=C(\C#N)C(=O)OCC)n(-c2ccccc2)c1=O,-8.81% (inactive),-10.2%,2.51%
CN1CCN(/C=N/c2sc3c(c2C#N)CCCCC3)CC1,45.9% (inactive),15.9%,4.6%
CN1CCc2c(n(CC(O)CN3C(=O)c4ccccc4S3(=O)=O)c3ccccc23)C1=O (stereo not drawn),3.96% (inactive),-10.2%,8.09%
Cc1ccc(CNc2oc(COc3ccccc3Cl)nc2C#N)cc1,-7.99% (inactive),-1.41%,4.34%
CC1(C)Cc2c(C#N)c(OCC(=O)c3ccc(Cl)cc3)nc(-c3ccoc3)c2CO1,18.7% (inactive),21.9%,4.85%
O=C1C(=O)N(CCCn2ccnc2)C(c2ccccn2)/C1=C(/O)c1ccccc1 (stereo not drawn),20.5% (inactive),-11.5%,3.21%
O=C(C1=C(O)C(=O)N(CCCN2CCOCC2)C1c1ccccn1)c1cc2ccccc2o1 (stereo not drawn),-11.4% (inactive),-7.9%,2.31%
O=S(=O)(c1cccc2nsnc12)N1CCN(C/C=C/c2ccccc2)CC1,-27% (inactive),4.18%,4.32%
COC(=O)C(NC(C)=O)(Nc1ccccc1)C(=O)OC,-24.8% (inactive),-9.05%,3.37%
CCN1C(=O)CC(N2CCN(c3ccc(OC)cc3)CC2)C1=O (stereo not drawn),-5.76% (inactive),-6.84%,4.31%
Cc1nc2c(c(=O)n1CC1CCCO1)c1nc3ccccc3nc1n2CC(C)C (stereo not drawn),47.8% (inactive),4.29%,7.73%
Cc1ccc(-c2nnc(OCCN3CCOCC3)c3ccccc23)cc1,30.1% (inactive),10.1%,3.64%
O=C1CC(c2ccccc2)NC(=O)N1 (stereo not drawn),-5.61% (inactive),1.46%,3.08%
CN1CCN(CCCN2c3ccccc3Sc3ccc(C(F)(F)F)cc32)CC1,95.6% (active),87.9%,15.7%
COc1ccc(OC)c(C2NC(=O)c3sc(=S)n(-c4ccccc4)c3N2)c1 (stereo not drawn),36.6% (inactive),16.9%,4.81%
CC(C)Cc1nc(N2CCN(C(=O)Cc3ccccc3)CC2)c(C#N)c2c1COC(C)(C)C2,-45.4% (inactive),-6.01%,0.93%
CN1C2C=C3C(C#N)=C(N)C(C#N)(C#N)[C@@H](c4cccs4)C3C1CC2 (stereo partly drawn),-11.2% (inactive),-11.8%,3.15%
CC(C)c1ccc(O)c(N)c1,-26.1% (inactive),2.95%,5.48%
CCN(CC)c1ccc2cc(-c3nnc(-c4ccncc4)o3)c(=O)oc2c1,100% (active),-9.78%,2.72%
C=CCc1c(C)nc(SCCC)[nH]c1=O,-39.5% (inactive),9.14%,4.83%
COc1ccc(C2NC(=O)NC(O)(C(F)(F)F)C2C(=O)c2ccc(F)cc2)cc1 (stereo not drawn),-33.6% (inactive),0.76%,2.45%
CCCCCCc1cc2cc(-c3nnc(-c4ccccc4O)o3)c(=O)oc2cc1O,47% (inactive),17.7%,6.21%
COc1cccc(CNc2ncc(Br)cc2Br)c1O,28.4% (inactive),3.03%,8.79%
